Data taken from the supplement of paper PMC10849652.
Targets with a hit are over-represented here; the source holds about 8,800 in all. About 0.5% of all pairs of compound and target were hits.

Legend:
Experiment in all cases: log2 fold change, soluble protein after heating vs DMSO (PISA); higher = thermal stabilisation; K562 lysate, 10 uM; active = over 0.2 and 3.5 SD of the protein, either way, in both replicates (recomputed)
vemurafenib = compound: CCCS(=O)(=O)Nc1ccc(F)c(C(=O)c2c[nH]c3ncc(-c4ccc(Cl)cc4)cc23)c1F [vemurafenib]
How it was run: (§1)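 K562 pellets were dounce-homogenised in PBS pH 7.4 with 1 mM MgCl2, and the crude extract at 1 mg/mL protein was treated with 10 μM compound for 30 min. Aliquots were heated for 3 min across 48°C-58°C, pooled, and brought to 0.5% NP-40 at 4°C; soluble protein was the supernatant after 21,000xg for 90 min. Soluble protein was quantified by TMTpro 16plex LC-MS/MS with channel sums equalised, and reported as log2 fold change in thermal stability against DMSO controls, with values from duplicates.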

[1] = compound: CCCS(=O)(=O)Nc1ccc(F)c(C(=O)c2c[nH]c3ncc(Cl)cc23)c1F
How it was run: as §1

barasertib = compound: CCN(CCCOc1ccc2c(Nc3cc(CC(=O)Nc4cccc(F)c4)[nH]n3)ncnc2c1)CCOP(=O)(O)O [barasertib]
How it was run: as §1

[2] = compound: CC[C@@H]1C(=O)N(C)c2cnc(Nc3ccc(C(=O)NC4CCN(C)CC4)cc3OC)nc2N1C1CCCC1
How it was run: as §1

volasertib = compound: CC[C@@H]1C(=O)N(C)c2cnc(Nc3ccc(C(=O)N[C@H]4CC[C@H](N5CCN(CC6CC6)CC5)CC4)cc3OC)nc2N1C(C)C [volasertib]
How it was run: as §1

[3] = compound: CCn1c(C(=O)N(C2CC2)C2CC2)cc2c3c(ncn3C)c(Nc3cc(C)n(C)n3)nc21
How it was run: as §1

[4] = compound: CCn1cc(-c2ccnc3[nH]c(-c4cccc(CN(C)C)c4)cc23)c(-c2ccc(NC(=O)N(C)C)cc2)n1
How it was run: as §1

[5] = compound: CN1CCC(CNc2ccc3ncc(-c4cccc(OC(F)(F)F)c4)n3n2)CC1
How it was run: as §1

saracatinib = compound: CN1CCN(CCOc2cc(OC3CCOCC3)c3c(Nc4c(Cl)ccc5c4OCO5)ncnc3c2)CC1 [saracatinib]
How it was run: as §1

sotrastaurin = compound: CN1CCN(c2nc(C3=C(c4c[nH]c5ccccc45)C(=O)NC3=O)c3ccccc3n2)CC1 [sotrastaurin]
How it was run: as §1

Measured: log2 fold change

CLASP1 isoform 4 (UniProt Q7Z460)
inactive: vemurafenib 0.272

DIAPH3 (UniProt Q9NSV4)
inactive: vemurafenib 0.041 | [1] 0.028 | barasertib 0.057 | [2] -0.023 | volasertib -0.099 | [3] 0.058 | [4] -0.098 | [5] -0.092 | saracatinib 0.053 | sotrastaurin 0.064

DHFR (UniProt P00374)
Sequence of UniProt P00374 (P00374 whole entry, looked up): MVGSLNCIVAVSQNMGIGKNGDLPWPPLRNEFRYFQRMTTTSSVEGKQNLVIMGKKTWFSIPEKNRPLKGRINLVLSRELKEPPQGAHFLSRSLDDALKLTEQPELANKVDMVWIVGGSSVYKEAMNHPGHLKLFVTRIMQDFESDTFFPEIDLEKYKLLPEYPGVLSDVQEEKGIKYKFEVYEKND
inactive: vemurafenib -0.047 | barasertib 0.061 | [2] -0.035 | volasertib 0.013 | [3] 0.046 | [4] 0.072 | [5] -0.019 | saracatinib -0.008 | sotrastaurin 0.042
active: [1] 0.206

CUX1 isoform 3 (UniProt P39880)
inactive: vemurafenib 0.059 | [1] -0.012 | barasertib -0.011 | [2] 0.028 | volasertib -0.004 | [3] -0.006 | [4] 0.107 | [5] -0.152 | saracatinib 0.018 | sotrastaurin 0.029

DDX54 isoform 2 (UniProt Q8TDD1)
inactive: vemurafenib -0.041 | [1] 0.017 | [2] -0.069 | volasertib -0.045 | [3] 0.053 | [4] -0.056 | [5] 0 | saracatinib -0.015 | sotrastaurin 0.045
active: barasertib -0.319

CMSS1 (UniProt Q9BQ75)
inactive: vemurafenib -0.011 | [1] 0.005 | barasertib 0.023 | [2] -0.007 | volasertib -0.011 | [3] 0 | [4] 0.212 | [5] -0.086 | saracatinib 0.007 | sotrastaurin -0.003

COX20 isoform 2 (UniProt Q5RI15)
active: [4] 0.623
inactive: vemurafenib 0.011 | [1] -0.011 | barasertib -0.329 | [2] 0.144 | volasertib 0.021 | [3] -0.015 | [5] -0.232 | saracatinib -0.015 | sotrastaurin 0.001

CSK (UniProt P41240)
inactive: vemurafenib 0.43 | [1] 0.304 | barasertib 0.187 | [2] -0.046 | volasertib -0.09 | [3] -0.068 | [4] 0.015 | [5] 0.096 | saracatinib 0.37 | sotrastaurin -0.043

COG3 (UniProt Q96JB2)
inactive: vemurafenib 0.004 | [1] 0.012 | barasertib 0.041 | [2] -0.056 | volasertib -0.071 | [3] 0.042 | [4] -0.038 | [5] 0.012 | saracatinib 0.046 | sotrastaurin 0.008

CLASP1 (UniProt Q7Z460)
inactive: vemurafenib 0.025 | [1] 0.013 | barasertib 0.048 | [2] -0.03 | volasertib -0.018 | [3] 0.039 | [4] -0.043 | [5] 0.042 | saracatinib 0.028 | sotrastaurin -0.022

CSNK2A1 (UniProt P68400)
inactive: vemurafenib -0.124 | [1] 0.017 | barasertib -0.025 | [2] -0.057 | volasertib -0.039 | [3] 0.006 | [4] -0.009 | [5] 0.165 | saracatinib -0.028 | sotrastaurin 0.019

CLCN3 isoform 2 (UniProt P51790)
inactive: vemurafenib -0.015 | [1] 0.052 | barasertib -0.004 | [2] 0.003 | volasertib -0.022 | [3] -0.024 | [4] -0.039 | [5] 0.013 | saracatinib -0.018 | sotrastaurin 0.054

CNOT6L (UniProt Q96LI5)
inactive: vemurafenib 0.035 | [1] -0.007 | barasertib 0.065 | [2] -0.006 | volasertib 0.006 | [3] 0.078 | [5] 0.107 | saracatinib 0.048 | sotrastaurin -0.019
active: [4] -0.422

CLIP1 isoform 1 (UniProt P30622)
inactive: vemurafenib -0.011 | [1] 0.016 | barasertib -0.011 | [2] 0.034 | volasertib 0.034 | [3] -0.03 | [4] -0.055 | [5] 0.02 | saracatinib 0.021 | sotrastaurin 0.008

DENND6A (UniProt Q8IWF6)
inactive: vemurafenib 0.025 | [1] 0.033 | barasertib 0.066 | [2] 0.029 | volasertib -0.062 | [3] 0.019 | [4] 0.017 | [5] 0.004 | saracatinib -0.012 | sotrastaurin -0.027

DDB2 (UniProt Q92466)
Sequence of UniProt Q92466 (Q92466 whole entry, looked up): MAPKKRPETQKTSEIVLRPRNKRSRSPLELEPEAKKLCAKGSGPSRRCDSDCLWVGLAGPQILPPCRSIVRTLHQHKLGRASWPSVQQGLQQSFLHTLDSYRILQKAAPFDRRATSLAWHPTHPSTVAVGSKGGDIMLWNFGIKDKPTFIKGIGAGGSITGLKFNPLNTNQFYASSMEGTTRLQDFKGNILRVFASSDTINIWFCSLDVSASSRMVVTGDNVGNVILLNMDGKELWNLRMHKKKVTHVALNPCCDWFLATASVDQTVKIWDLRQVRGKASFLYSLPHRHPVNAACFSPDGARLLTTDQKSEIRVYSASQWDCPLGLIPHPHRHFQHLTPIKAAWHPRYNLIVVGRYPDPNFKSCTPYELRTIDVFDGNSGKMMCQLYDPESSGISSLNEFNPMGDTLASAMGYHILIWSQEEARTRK
inactive: vemurafenib -0.073 | [1] 0.001 | barasertib 0.025 | [2] 0.015 | volasertib -0.003 | [3] 0 | [4] 0.006 | [5] 0.019 | saracatinib -0.022 | sotrastaurin 0.075

COL6A5 (UniProt A8TX70)
Sequence of UniProt A8TX70 (A8TX70 whole entry, looked up): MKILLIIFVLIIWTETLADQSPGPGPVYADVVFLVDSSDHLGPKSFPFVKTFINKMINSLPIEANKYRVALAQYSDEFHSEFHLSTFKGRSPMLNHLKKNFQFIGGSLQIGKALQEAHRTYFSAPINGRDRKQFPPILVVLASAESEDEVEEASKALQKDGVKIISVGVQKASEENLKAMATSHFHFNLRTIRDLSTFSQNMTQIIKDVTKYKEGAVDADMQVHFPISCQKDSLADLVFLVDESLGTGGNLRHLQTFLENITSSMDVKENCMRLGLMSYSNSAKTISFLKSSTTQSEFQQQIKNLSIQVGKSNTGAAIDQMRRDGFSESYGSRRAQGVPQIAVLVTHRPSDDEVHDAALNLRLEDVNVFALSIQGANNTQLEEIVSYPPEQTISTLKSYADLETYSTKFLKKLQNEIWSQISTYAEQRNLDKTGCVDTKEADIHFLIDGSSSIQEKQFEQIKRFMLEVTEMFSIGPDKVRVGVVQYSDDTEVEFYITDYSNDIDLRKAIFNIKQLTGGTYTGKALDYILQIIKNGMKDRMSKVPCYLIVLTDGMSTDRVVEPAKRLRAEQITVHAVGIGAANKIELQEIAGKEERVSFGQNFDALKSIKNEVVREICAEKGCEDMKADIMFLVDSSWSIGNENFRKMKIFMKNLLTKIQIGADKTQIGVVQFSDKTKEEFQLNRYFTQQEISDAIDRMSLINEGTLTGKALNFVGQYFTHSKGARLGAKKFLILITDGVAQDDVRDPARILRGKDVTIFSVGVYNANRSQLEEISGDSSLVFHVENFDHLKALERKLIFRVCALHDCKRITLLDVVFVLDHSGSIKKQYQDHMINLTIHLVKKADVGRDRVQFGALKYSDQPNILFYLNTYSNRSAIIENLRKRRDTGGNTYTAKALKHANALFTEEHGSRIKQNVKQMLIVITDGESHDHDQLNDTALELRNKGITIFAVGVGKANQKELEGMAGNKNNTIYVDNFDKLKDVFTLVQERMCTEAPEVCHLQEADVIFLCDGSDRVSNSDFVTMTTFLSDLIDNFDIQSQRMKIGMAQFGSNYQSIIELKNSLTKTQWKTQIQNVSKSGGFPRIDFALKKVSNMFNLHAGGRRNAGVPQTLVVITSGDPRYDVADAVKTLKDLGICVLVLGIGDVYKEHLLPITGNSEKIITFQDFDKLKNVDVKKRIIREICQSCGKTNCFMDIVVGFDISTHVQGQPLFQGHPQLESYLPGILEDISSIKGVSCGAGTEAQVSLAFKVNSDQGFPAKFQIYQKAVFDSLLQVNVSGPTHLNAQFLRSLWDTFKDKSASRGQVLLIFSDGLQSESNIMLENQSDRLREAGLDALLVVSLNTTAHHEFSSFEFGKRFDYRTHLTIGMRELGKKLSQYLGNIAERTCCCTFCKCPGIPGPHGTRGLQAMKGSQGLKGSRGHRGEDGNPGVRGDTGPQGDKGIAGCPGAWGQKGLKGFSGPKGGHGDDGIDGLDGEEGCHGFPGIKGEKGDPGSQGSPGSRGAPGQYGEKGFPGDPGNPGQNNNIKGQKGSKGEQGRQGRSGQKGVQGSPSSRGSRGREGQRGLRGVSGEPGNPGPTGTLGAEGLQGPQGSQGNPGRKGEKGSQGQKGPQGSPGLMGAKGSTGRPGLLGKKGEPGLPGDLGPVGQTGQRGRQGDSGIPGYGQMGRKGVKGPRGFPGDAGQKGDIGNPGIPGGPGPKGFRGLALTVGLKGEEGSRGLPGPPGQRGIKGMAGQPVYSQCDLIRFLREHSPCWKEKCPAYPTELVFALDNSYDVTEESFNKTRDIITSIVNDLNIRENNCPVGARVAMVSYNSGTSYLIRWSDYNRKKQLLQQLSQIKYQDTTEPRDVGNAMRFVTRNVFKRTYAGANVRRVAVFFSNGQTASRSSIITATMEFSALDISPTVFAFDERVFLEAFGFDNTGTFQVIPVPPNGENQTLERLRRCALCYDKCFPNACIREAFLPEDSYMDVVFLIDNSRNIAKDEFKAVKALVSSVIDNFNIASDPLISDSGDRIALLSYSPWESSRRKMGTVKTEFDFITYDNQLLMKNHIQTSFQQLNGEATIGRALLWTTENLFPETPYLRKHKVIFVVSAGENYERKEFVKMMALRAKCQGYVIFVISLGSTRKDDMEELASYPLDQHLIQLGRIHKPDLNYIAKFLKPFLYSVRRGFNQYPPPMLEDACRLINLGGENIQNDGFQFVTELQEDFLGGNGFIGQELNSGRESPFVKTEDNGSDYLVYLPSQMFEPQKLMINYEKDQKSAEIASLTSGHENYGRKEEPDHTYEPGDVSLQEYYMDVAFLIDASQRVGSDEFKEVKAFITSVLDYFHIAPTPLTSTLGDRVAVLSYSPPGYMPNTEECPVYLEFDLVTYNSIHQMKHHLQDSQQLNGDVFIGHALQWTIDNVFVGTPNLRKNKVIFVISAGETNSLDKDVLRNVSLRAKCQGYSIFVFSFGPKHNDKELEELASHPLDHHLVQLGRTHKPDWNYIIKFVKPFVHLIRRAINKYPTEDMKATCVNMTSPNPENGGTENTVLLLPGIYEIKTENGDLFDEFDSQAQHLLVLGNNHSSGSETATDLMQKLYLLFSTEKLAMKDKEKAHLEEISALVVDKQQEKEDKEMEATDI
inactive: vemurafenib 0.073 | [1] 0.041 | barasertib 0.09 | [2] 0.078 | volasertib -0.044 | [3] -0.055 | [5] 0.374 | saracatinib -0.048 | sotrastaurin -0.03
active: [4] -0.834

DCUN1D4 isoform 3 (UniProt Q92564)
inactive: vemurafenib 0.066 | [1] 0.075 | barasertib -0.027 | volasertib 0.049 | [3] -0.02 | [4] -0.036 | [5] 0.02 | saracatinib 0.005 | sotrastaurin 0.028
active: [2] -0.321

COG4 (UniProt Q9H9E3)
inactive: vemurafenib 0.018 | [1] 0.047 | barasertib 0.085 | [2] -0.048 | volasertib -0.088 | [3] 0.024 | [4] 0.005 | [5] -0.125 | saracatinib 0.055 | sotrastaurin 0.05

COG5 isoform 2 (UniProt Q9UP83)
inactive: vemurafenib 0.001 | [1] 0.06 | barasertib -0.116 | [2] -0.056 | volasertib -0.084 | [3] -0.007 | [4] -0.02 | [5] 0.01 | saracatinib 0.057 | sotrastaurin 0.08

CYP24A1 (UniProt Q07973)
active: [4] -0.499
inactive: vemurafenib 0.065 | [1] -0.01 | barasertib -0.055 | [2] 0.166 | volasertib 0.006 | [3] -0.212 | [5] 0.268 | saracatinib 0.056 | sotrastaurin 0

CLP1 (UniProt Q92989)
inactive: vemurafenib -0.035 | [1] 0 | barasertib 0.03 | [2] -0.045 | volasertib -0.05 | [3] 0.015 | [4] -0.13 | [5] 0.096 | saracatinib 0.115 | sotrastaurin 0.036

DNAJC3 (UniProt Q13217)
Sequence of UniProt Q13217 (Q13217 whole entry, looked up): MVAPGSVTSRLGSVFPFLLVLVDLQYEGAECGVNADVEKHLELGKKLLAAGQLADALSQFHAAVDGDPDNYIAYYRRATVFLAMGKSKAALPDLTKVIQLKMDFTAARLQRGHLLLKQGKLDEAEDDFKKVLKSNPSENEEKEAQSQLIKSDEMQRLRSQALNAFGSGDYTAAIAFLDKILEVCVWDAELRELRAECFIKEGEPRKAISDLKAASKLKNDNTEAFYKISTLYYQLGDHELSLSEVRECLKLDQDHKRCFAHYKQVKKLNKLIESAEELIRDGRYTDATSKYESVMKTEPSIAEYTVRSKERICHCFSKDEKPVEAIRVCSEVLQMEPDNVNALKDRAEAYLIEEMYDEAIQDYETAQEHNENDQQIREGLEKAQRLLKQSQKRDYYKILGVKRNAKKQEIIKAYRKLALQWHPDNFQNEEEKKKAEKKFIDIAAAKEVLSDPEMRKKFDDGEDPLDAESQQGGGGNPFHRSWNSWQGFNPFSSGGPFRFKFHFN
inactive: vemurafenib -0.016 | [1] 0.009 | barasertib 0.006 | [2] 0.023 | volasertib -0.004 | [3] 0.082 | [4] 0.016 | [5] -0.076 | saracatinib 0.008 | sotrastaurin -0.109

CYP51A1 (UniProt Q16850)
inactive: vemurafenib -0.014 | [1] -0.007 | barasertib -0.011 | [2] 0.053 | volasertib 0.01 | [3] -0.02 | [4] -0.103 | [5] -0.066 | saracatinib -0.043 | sotrastaurin 0.001

DEF6 (UniProt Q9H4E7)
inactive: vemurafenib -0.004 | [1] -0.005 | barasertib -0.05 | [2] -0.101 | volasertib -0.05 | [3] -0.033 | [4] -0.071 | [5] 0.049 | saracatinib 0.07 | sotrastaurin 0.004

CTNND1 isoform 3 (UniProt O60716)
inactive: vemurafenib 0.06 | [1] 0.037 | barasertib 0.036 | [2] -0.034 | volasertib -0.098 | [3] 0.073 | [4] -0.032 | [5] 0.004 | saracatinib -0.012 | sotrastaurin 0.024

CSTB (UniProt P04080)
inactive: vemurafenib 0.007 | [1] 0.001 | barasertib 0.077 | [2] 0.043 | volasertib 0.044 | [3] -0.027 | [5] 0.174 | saracatinib 0.013 | sotrastaurin 0.086
active: [4] -0.376

DLD (UniProt P09622)
inactive: vemurafenib 0.007 | [1] 0.003 | barasertib -0.032 | [2] 0.032 | volasertib 0.057 | [3] -0.018 | [4] -0.071 | [5] 0.04 | saracatinib 0.009 | sotrastaurin -0.015

CLUH (UniProt O75153)
Sequence of UniProt O75153 (O75153 whole entry, looked up): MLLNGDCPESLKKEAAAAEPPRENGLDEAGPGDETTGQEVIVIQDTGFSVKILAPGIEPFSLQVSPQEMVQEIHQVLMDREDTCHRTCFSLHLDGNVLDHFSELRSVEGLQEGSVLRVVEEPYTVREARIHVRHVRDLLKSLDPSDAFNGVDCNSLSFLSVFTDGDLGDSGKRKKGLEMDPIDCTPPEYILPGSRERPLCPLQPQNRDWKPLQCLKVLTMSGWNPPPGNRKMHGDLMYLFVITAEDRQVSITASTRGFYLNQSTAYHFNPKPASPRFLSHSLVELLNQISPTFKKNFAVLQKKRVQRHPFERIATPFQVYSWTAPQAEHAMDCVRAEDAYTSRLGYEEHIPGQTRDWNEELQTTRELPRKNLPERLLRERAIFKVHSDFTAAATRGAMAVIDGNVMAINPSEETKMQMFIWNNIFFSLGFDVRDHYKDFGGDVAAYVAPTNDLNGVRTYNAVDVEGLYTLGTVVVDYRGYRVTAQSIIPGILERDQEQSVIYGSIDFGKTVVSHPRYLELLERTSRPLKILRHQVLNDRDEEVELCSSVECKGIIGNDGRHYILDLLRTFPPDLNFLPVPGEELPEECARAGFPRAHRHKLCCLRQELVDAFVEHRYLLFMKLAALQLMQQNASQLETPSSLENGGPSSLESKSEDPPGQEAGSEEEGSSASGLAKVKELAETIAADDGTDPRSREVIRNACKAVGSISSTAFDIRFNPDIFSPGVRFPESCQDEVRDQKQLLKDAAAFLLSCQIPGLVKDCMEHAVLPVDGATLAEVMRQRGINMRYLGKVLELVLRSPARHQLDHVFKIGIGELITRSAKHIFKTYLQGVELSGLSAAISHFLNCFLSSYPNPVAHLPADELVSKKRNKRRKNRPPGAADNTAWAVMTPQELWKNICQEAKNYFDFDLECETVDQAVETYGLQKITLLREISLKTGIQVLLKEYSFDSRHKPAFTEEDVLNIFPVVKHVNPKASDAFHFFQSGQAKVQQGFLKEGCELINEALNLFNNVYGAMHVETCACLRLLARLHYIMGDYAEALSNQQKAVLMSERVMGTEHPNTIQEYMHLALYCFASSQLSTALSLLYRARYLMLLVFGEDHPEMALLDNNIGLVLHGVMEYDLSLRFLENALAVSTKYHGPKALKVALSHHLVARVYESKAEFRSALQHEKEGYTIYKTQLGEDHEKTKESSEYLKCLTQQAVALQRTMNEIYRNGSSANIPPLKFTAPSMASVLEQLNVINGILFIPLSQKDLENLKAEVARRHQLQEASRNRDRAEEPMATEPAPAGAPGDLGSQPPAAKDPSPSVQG
inactive: vemurafenib -0.03 | [1] 0.014 | barasertib 0.024 | [2] 0.012 | volasertib -0.02 | [3] -0.009 | [4] -0.024 | [5] 0.117 | saracatinib 0.011 | sotrastaurin 0.01

COASY isoform 2 (UniProt Q13057)
inactive: vemurafenib 0.076 | [1] 0.017 | barasertib 0.011 | [2] -0.075 | volasertib -0.098 | [3] 0.034 | [4] -0.063 | [5] 0.038 | saracatinib 0.021 | sotrastaurin 0.079
